Measurements taken from PubChem BioAssay AID2825 (Sanford-Burnham Center for Chemical Genomics, 2010).
Screen size: about 330,000 compounds; about 1,300 (0.39%) were called active. Many of the other results were omitted from the sample, so actives are more common in it than they were. Values without a mark were called inactive.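 Rule for the calls: active = inhibition of 50% or more; inactive = inhibition below 50%.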

Test: blockers of yeast NLRP3/ASC/caspase-1 reporter – luminescence, uHTS, primary screen (AID 2825);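 note: plate controls were induced DMSO wells for no effect and uninduced yeast grown without galactose for full effect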
Settings: Yeast reconstituted NLRP3/ASC/caspase-1, beta-gal luminescence, 24 h; at 10 µM; stronger effect = higher value

| SMILES | inhibition |
| --- | --- |
| COc1ccc(C2Nc3ccccc3C(=O)N2c2ccc(Cl)cc2)cc1Cn1cc([N+](=O)[O-])cn1 (stereo unspecified) | 1.4% |
| O=C(COC(=O)CCc1c[nH]c(=O)[nH]1)Nc1ccccc1Cl | -10.9% |
| COC(=O)c1cc(S(=O)(=O)NC2CCN(Cc3ccccc3)CC2)cn1C | 11.4% |
| Cc1ccc(NS(=O)(=O)c2cccs2)cc1S(=O)(=O)N1CCCCCC1 | 8.88% |
| CC(C)C(=O)Nc1ccc2oc(=O)ccc2c1 | -3.79% |
| Cc1cccc(NC(=S)NC(=O)c2ccc(Br)o2)c1 | 57.6% (active) |
| C=CCn1c(SCC(N)=O)nnc1-c1cc2c(s1)CCC(CC)C2 (stereo unspecified) | 4.35% |
| O=C(COc1ccccc1F)Nc1nc(-c2ccccn2)cs1 | 52.9% (active) |
| CC(C)c1ccc(N2CC(C(=O)Nc3nccs3)CC2=O)cc1 (stereo unspecified) | 9.7% |
| O=C1CC(c2ccccc2)CC(O)=C1C=NCCN1CCOCC1 (stereo unspecified) | 29.8% |
| Cc1nc2ccccc2nc1N/N=C/c1ccc(O)cc1O | 2.73% |
| CCCCNC(=O)C1(O)c2ccccc2NC(=O)N1c1ccc(Cl)cc1 (stereo unspecified) | 3.8% |
| C=CCC1(CC=C)CCCN1C(=O)CC1C(=O)NCCN1Cc1ccccc1OC (stereo unspecified) | 4.65% |
| CCn1c(=S)sc2c(=O)n(CC(=O)Nc3ccc(OC)cc3)c(C)nc21 | 18.2% |
| COc1cc(N2C(=O)c3ccccc3C2=O)c(Cl)cc1C(=O)OCC(=O)N1CCOCC1 | -0.245% |
| CCN(CC(=O)Nc1ccc(NC(C)=O)cc1)C(=O)CSC(=S)N1CCCC1 | 4.68% |
| CC(=O)O[C@H]1CC[C@@]2(C)[C@@H](CC[C@@H]3[C@@H]2CC[C@]2(C)[C@@H](C(C)(C)O)C[C@@H]32)C1 | 32.9% |
| CC(C)(C)NC(=O)CN(C(=O)c1ccc(Cl)nc1)c1cccc2ccccc12 | 13.4% |
| CCOc1cc(/C=N/NC(=O)OC)ccc1OCCSc1ccc(Cl)cc1 | 33.5% |
| Oc1ccc(/C=N/Nc2ccc(C(F)(F)F)cn2)cc1O | 11.3% |
| CCN(CC)c1ccc(/C=N/Nc2nc(C)cc(C)n2)c(O)c1 | 58.1% (active) |
| CC1(C)CCSC(/C=C/c2ccccc2)=N1 | 85.7% (active) |
| CC(C)C(=O)N1CCN(CCN=CC2=C(O)CC(c3ccco3)CC2=O)CC1 (stereo unspecified) | 60.8% (active) |
| Cc1ccnc(Nc2nc3ccccc3s2)n1 | 53.7% (active) |

| SMILES | inhibition |
| --- | --- |
| OCCC1CN(Cc2cnc(-c3ccccc3)s2)CCN1CCc1ccccc1 (stereo unspecified) | 1.33% |
| Cc1cc(C(=O)COc2ccc(Br)cc2F)c(C)n1C1CC1 | 58.4% (active) |
| COc1ccc(NC(=O)CN(C)C(=O)Cc2coc3cc(C)c(C)cc23)cc1 | 17.5% |
| Cc1[nH]c(=O)c(C(=O)/C=C/c2ccccc2)c2c1CCCC2 | 28.3% |
| CC1CCN(C(=S)NC(=O)c2ccccc2Br)CC1 | 15.7% |
| COc1ccc(Cc2nnc(N/N=C/c3ccccc3O)[nH]c2=O)cc1OC | 9.67% |
| O=C(Nc1ccc2oc(-c3ccccc3F)nc2c1)c1ccco1 | 54.8% (active) |
| CN(C)/C=C1/Nc2ccccc2C1=O | 12% |
| COCCN1CCn2c(nc3cc(NS(C)(=O)=O)ccc32)C1 | 10.9% |
| COc1ccc(NS(=O)(=O)c2cc3c(cc2C)N(C(C)=O)CCO3)cc1 | 25.6% |
| O=C(c1ccc(S(=O)(=O)N2CCCC2)cc1)N1CCN(c2ccccc2F)CC1 | 11.6% |
| Cc1cc(=O)oc2cc(NC(=O)C(C)Oc3ccccc3)ccc12 (stereo unspecified) | 10.8% |
| CC1(C)Cc2c(sc3nc(SCC(=O)NCc4ccccc4)n(-c4ccccc4)c(=O)c23)CS1 | -8.33% |
| Cc1ccc(C(c2sc3nc(C)nn3c2O)N2CCN(c3ccccc3)CC2)cc1 (stereo unspecified) | -2.77% |
| CCc1cc(C(=O)Nc2nnc(C3CC3)s2)sc1C | 52% (active) |
| CC(=O)N1CCN(CCN=CC2=C(O)CC(C)(C)CC2=O)CC1 | 32.1% |
| O=c1[nH]oc(O)c1-c1ncc(C(F)(F)F)cc1Cl | 6.26% |
| COCCNC(=O)CCCn1c(=O)c2ccccc2n(Cc2cccc([N+](=O)[O-])c2)c1=O | -0.805% |
| O=[N+]([O-])c1c(NCCO)cc(Sc2nc3ccccc3s2)c2nonc12 | 55.2% (active) |
| Cn1c(=NC(=O)c2cnccn2)sc2ccccc21 | 25.1% |
| Cn1c(=NC(=O)c2ccco2)sc2cccc(F)c21 | 51% (active) |
| COc1ccc(CCNS(=O)(=O)c2ccc(Cl)s2)cc1OC | 11% |
| CCCn1nc(C(=O)N2CCCc3ccccc32)c2ccccc2c1=O | 12.6% |
| O=C(CCC(=O)OCc1ccc(Cl)cc1)Nc1ccccc1 | 21% |

| SMILES | inhibition |
| --- | --- |
| CCn1c(=O)c(C(=O)NCc2ccc3c(c2)OCO3)c(O)c2ccccc21 | 17.1% |
| Cc1nn(Cc2ccccc2)c(C)c1C(=O)N1CCN(CC(=O)Nc2ccccc2Cl)CC1 | 14.5% |
| CCCCCCC12CCC(C(=O)O)(CC1)CC2 | 54.3% (active) |
| N#Cc1nc(Cc2ccccc2)oc1NCCc1ccccc1 | 53.8% (active) |
| CCOc1ccc(C(O)Cc2nc3ccccc3n2C)cc1 (stereo unspecified) | 32.1% |
| CCC(=O)c1cc(F)ccc1OCC(=O)Nc1ccc2c(c1)OCCO2 | 26.6% |
| CCn1nc(C)c(NC(=O)/C=C/c2ccc(OC)c(COc3ccc(Br)cc3)c2)c1C | 7.05% |
| N#C/C=C(/c1ccc(F)cc1)N1CCOCC1 | 6.72% |
| Cc1noc(C)c1CSCC(=O)Nc1nc2ccc(Oc3ccccc3)cc2s1 | 9.07% |
| CSc1ncnc2sc(C)c(C)c12 | 11.2% |
| CC(=NCc1ccc2c(c1)OCO2)C1=C(O)c2ccccc2C1=O | 57.8% (active) |
| COCCCNCCOCCOc1ccc(Cl)cc1Br | 3.7% |
| Cc1ccc(O)c(NC(=O)c2cc(-c3ccco3)on2)c1 | 56.4% (active) |
| COc1ccc(S(=O)(=O)NCc2cccnc2)cc1NC(=O)c1ccc(C)cc1 | 9.95% |
| CC(CCc1ccc(O)cc1)NCc1ccc(Cl)cc1Cl (stereo unspecified) | 21.7% |
| CC1CCN(S(=O)(=O)c2ccc3[nH]c(=O)ccc3c2)CC1 | 18.1% |
| CC1CC(C)CN(S(=O)(=O)c2cccc3nonc23)C1 (stereo unspecified) | 25% |
| COc1ccccc1C1C(C#N)=C(N)Oc2c1c(-c1ccccc1)nn2-c1ccccc1 (stereo unspecified) | 9.88% |
| O=C(Nc1nnc(C2CC2)s1)c1ccccn1 | 7.63% |
| CC(=O)C12CC(C)=C(C)CC1CC1C3CCC4=CC(=O)CCC4(C)C3CCC12C (stereo unspecified) | -1.41% |
| CC(Sc1ccccc1F)C(=O)Nc1cccc(S(=O)(=O)N2CCOCC2)c1 (stereo unspecified) | 6.56% |
| CCCn1c(SCC(=O)Nc2ccc(C)c(S(=O)(=O)N3CCOCC3)c2)n[nH]c1=O | 4.23% |
| O=C(CC(O)(C(F)(F)F)C(F)(F)F)Nc1ccc(Cl)c(Cl)c1 | 78.6% (active) |
| O=C(c1ccco1)N1CCN(C(=O)c2cc(-c3ccccc3F)no2)CC1 | -3.69% |

| SMILES | inhibition |
| --- | --- |
| Cc1ccccc1S(=O)(=O)Cc1ccc(C(=O)NCCN2CCCCC2C)o1 (stereo unspecified) | 13.3% |
| COCCNC(=S)N1CCN(C)CC1 | 5.02% |
| Cc1cc(NC(=O)CN2C(=O)NC(C)(CCc3ccccc3)C2=O)no1 (stereo unspecified) | -3.27% |
| COC(=O)c1ccc(S(=O)(=O)NCc2ccccc2)n1C | 14.2% |
| O=C(Nc1cc(S(=O)(=O)N2CCCCC2)ccc1Cl)C1COc2ccccc2O1 (stereo unspecified) | 4.78% |
| Cc1cc(C)nc(N/N=C/c2c(CO)cnc(C)c2O)n1 | 15.2% |
| CC(C)n1c(COc2ccccc2)nc2ccccc21 | 57.2% (active) |
| Cc1ccnc(-n2sc3ccccc3c2=O)n1 | 6.74% |
| CCc1ccc(-c2nnn(Cc3nc4ccccc4s3)n2)cc1 | 31.8% |
| Oc1c(Cl)cc(Cl)c(Cl)c1Cc1c(O)c(Cl)cc(Cl)c1Cl | 95.9% (active) |
| O=C(N/N=C/c1cccc([N+](=O)[O-])c1)C1CC(=O)N(c2ccc(Br)cc2)C1 (stereo unspecified) | 4.22% |
| CC(=O)[C@@]12O[C@@H]1C[C@H]1[C@@H]3CC[C@H]4C[C@@H](O)CC[C@]4(C)[C@H]3CC[C@@]12C | 58.4% (active) |
| Cc1cccc(NC(=O)c2ccc([N+](=O)[O-])o2)c1 | -4.88% |
| COc1cc(NC(=O)C2=CC(c3ccco3)=NS(=O)(=O)N2C)cc(OC)c1OC | 2.53% |
| CC(C)NS(=O)(=O)c1ccc(OCC(=O)NC2CCCCCC2)cc1 | 10.4% |
| O=C(O)CC1=C(Nc2ccccc2)C(=O)N(c2ccccc2)C1c1ccc(Cl)cc1 (stereo unspecified) | 15% |
| O=C(Cn1ccc2cc(S(=O)(=O)N3CCCC3)ccc21)NCc1ccccc1 | 11.6% |
| Cc1ccc(-n2cnc3ncnc(-c4ccccc4)c32)cc1 | 7.02% |
| CCc1noc(C)c1C(=O)Nc1nc2ccc(OC)cc2s1 | 70.8% (active) |
| CCc1noc(C)c1C(=O)Nc1nc(-c2ccccc2)cs1 | 45.9% |
| Cc1ccc(OCc2nc3ccccc3n2C)cc1 | 62.3% (active) |
| COc1cc(OC)cc(-c2cc3nc(C4CCN(C(=O)OC(C)(C)C)CC4)cc(=O)n3[nH]2)c1 | 18.1% |
| O=C1Nc2ccccc2/C1=C/c1ccnc2ccccc12 | 17.6% |
| Cc1ccc(NC(=O)O/N=C/c2cccc([N+](=O)[O-])c2)cc1 | 18.6% |

| SMILES | inhibition |
| --- | --- |
| O=C1C=C(c2ccc(Cl)cc2)C(=O)N1Nc1ccccc1 | 74.6% (active) |
| CCc1ccc(NC(=O)NC(C)c2ccc3c(c2)OCO3)cc1 (stereo unspecified) | 24.3% |
| O=C(CSc1ccc(-c2ccccn2)nn1)Nc1ccccc1 | 25.6% |
| O=C(NCc1ccc2c(c1)OCO2)c1sccc1Br | 40.9% |
| O=C(Nc1ccccc1C(F)(F)F)c1cc(-c2ccc(O)cc2)on1 | 32% |
| O=C(Nc1cccc(-c2nc3ncccc3o2)c1)c1ccco1 | 18.2% |
| O=C(CN1C(=O)C2C3C=CC(C3)C2C1=O)Nc1nc(-c2ccccn2)cs1 (stereo unspecified) | 2.29% |
| CC(C)Cc1cc(C(=O)Nc2cc(Br)ccc2O)no1 | 29.5% |
| O=C(CC(Cc1ccccc1)C(=O)O)NCCc1ccc2c(c1)OCO2 (stereo unspecified) | 20.5% |
| CN(C)S(=O)(=O)Oc1ccccc1C(=O)Nc1ccccc1Cl | -4.11% |
| CCN(CC)c1ccc(/C=N/NC(=O)c2cnccn2)c(O)c1 | 27.9% |
| Cc1sc2c(c1C)c(=O)n(-c1ccccc1)c1nncn21 | 2.84% |
| Oc1ccc(Br)cc1/C=N/Nc1ccccn1 | 51.7% (active) |
| COc1cc(CNCc2ccc3c(c2)OCO3)c([N+](=O)[O-])cc1OC | 20.4% |
| Cc1ccc(C)c(N2CCN(C(=O)Cn3ncn4cccc4c3=O)CC2)c1 | -5.29% |
| CCNC(=O)c1cccc(NC(=O)C2CC(=O)N(CCc3ccccc3)C2)c1 (stereo unspecified) | 0.384% |
| COC(=O)c1ccc(S(=O)(=O)N(CCO)Cc2ccccc2)n1C | 4.79% |
| C=C(C)c1cccc(C(C)(C)NC(=O)NCCN(CC)CC)c1 | 5.58% |
| Cc1c(C(=O)OCC(=O)N2CCCC2=O)oc2ccccc12 | 28.6% |
| Cc1onc(-c2ccccc2Cl)c1C(=O)OCc1nnc(-c2ccccc2)o1 | 27.8% |
